HCMV inh: qHTS Assay for inhibitors of the human cytomegalovirus (HCMV) | activity change, negative = inhibition, % at 57.5 µM | HFF cells, HCMV-luciferase reporter, 72 h; stronger effect = lower value | AID 1259415, 2018 | 410,000 tested, 4.5% active; in the data active = activity change below about -60%; inconclusive = no clear call, values can overlap the other calls; inactive = above about -39%
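Luciferase read-out from HCMV-luciferase-infected HFFs (MOI 1 PFU/cell) 72 h post infection at 37C; compounds added after 16 h cell attachment; activity normalized between buffer-only basal and Salinomycin (10uM) inhibitor controls.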
Marburg entry inh: qHTS for inhibitors of binding or entry into cells for Marburg Virus. Marburg virus pseudotyped entry inhibition, cell reporter. Potency, µM (titrated, usually from 37.8 µM), for inactives: at the top dose activity change, negative = inhibition, actives largely listed as inhibitors. 300,000 tested, 1.8% active; calls by dose curve; tested in HEK293 cells; note: potency is the fitted concentration of half-maximal effect
LASV entry inh: qHTS for Inhibitors of binding or entry into cells for Lassa Virus; Lassa virus pseudotype entry inhibition, cell reporter; Potency, µM (doses to about 37.9 µM), inactives show at the top dose activity change, negative = inhibition, actives largely listed as inhibitors; 300,000 tested, 1.2% active; AID 540256, 2011; calls by dose curve; tested in HEK293 cells; note: potency is the fitted concentration of half-maximal effect; nearly all actives have a fitted effect of over 50% in size
Pf growth 48h: Primary qHTS for delayed death inhibitors of the malarial parasite plastid, 48 hour incubation; P. falciparum luciferase growth in erythrocytes, 48 h; Potency, µM (top dose mostly 28.7 µM), for the others: at the top dose activity change, negative = inhibition, most hits filed as inhibitors; 310,000 tested, 5.9% active; AID 504832, 2011; note: potency is the fitted concentration of half-maximal effect
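Luciferase-expressing P. falciparum in infected erythrocytes (2% hematocrit, 0.1% parasitemia final) in RPMI 1640/0.5% Albumax were exposed to compound for 48 hours at 37 C, 5% CO2; growth read as luminescence.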
Pf growth 96h: Primary qHTS for delayed death inhibitors of the malarial parasite plastid, 96 hour incubation; P. falciparum luciferase reporter growth, 96 h; 320,000 tested, 6.9% active; Potency, µM (highest dose often 28.7 µM), without a hit: at the highest dose activity change, negative = inhibition, hits mostly inhibitors; AID 504834, 2011; note: potency is the fitted concentration of half-maximal effect
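96 h incubation, 37 C, 5% CO2, of luciferase-reporter P. falciparum-infected RBCs (2% hematocrit, 0.05% parasitemia final) with test compounds; endpoint luminescence.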
HCV inh: qHTS Assay for Inhibitors of Hepatitis C Virus (HCV); Huh7.5.1 HCVcc-Cre infection, luciferase reporter, 44 h; Potency, µM (top dose mostly 41.8 µM), inactives show at the top dose activity change, negative = inhibition, most hits filed as inhibitors; 340,000 tested, 3.4% active; note: potency is the fitted concentration of half-maximal effect
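Infectious HCV cell culture screen: compound-treated cells (1,000/well, pre-plated 4 h) are infected with HCVcc-Cre at roughly 0.5 moi and grown 44 h. Infection is quantified by luciferase signal after 15 min substrate incubation at room temperature.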
An asterisk follows results filed as active; ? = inconclusive; . = no result shown; + = active, no number; [ ] = remark or other dose. The list is not random: actives were taken first. Their share in the collection is about 14%. Unless noted, calls come from the whole dose curve; as a rule, active = well fitted inhibition curve with a large enough effect; inconclusive = small, poorly fitted or top-dose-only effect, or another doubt; inactive = no such curve, though single readings can be large or run the other way. % is set by controls: 0 for no effect and ±100 for the full control effect.

SMILES	HCMV inh	Marburg entry inh	LASV entry inh	Pf growth 48h	Pf growth 96h	HCV inh
Cc1ccc(C(C)C)c(OCC(=O)Nc2ccc(O)c(-c3nc4cc(Cl)ccc4o3)c2)c1	?	.	-5%[46.1 µM]	.	.	.
Cc1ccc(S(=O)(=O)CC(=O)Nc2sc3c(c2C(N)=O)CCCC3)cc1	+	.	-3%[46.1 µM]	.	.	.
CCn1c(C)cc2c(c1=O)C(c1ccccc1)C(C(=O)OC)=C(N)O2 (stereo not drawn)	24	25%	6%	3%	278%	-18%
COc1ccccc1CCC(=O)OCC(=O)Nc1c(C)nn(-c2ccccc2)c1C	-11	?	-5%[46.1 µM]	1%	2%	9%[8.37 µM]
CCCn1c(=O)c2ccccc2n2c(SCc3cc(=O)oc4ccc5ccccc5c34)nnc12	2	-4%	-6%	-21%	?	13%
CC(NNC(=S)N1CCN(c2ccccn2)CC1)c1nccc2ccccc12 (stereo not drawn)	-98*	?	?	.	.	?
CC(C)C[C@@H]1Cc2[nH][nH]c(=O)c2[C@H](C)O1	-8	.	.	.	.	.
C=CCCC(=O)N1CCC(n2nccc2NC(=O)c2ccc(OC)cc2)CC1	64	?	9%[46.1 µM]	-7%	12µM*	2%
CCCCCCN(C(=O)CCCCCN1C(=O)NC(c2ccc(-c3ccccc3)cc2)C(C(=O)OCc2ccccc2)=C1C)C(C)C(=O)NCCCC (stereo not drawn)	42	?	?	?	4.7µM*	-6%[8.37 µM]
CCN(CC)S(=O)(=O)c1ccc(C)c(NC(=S)N2CCN(Cc3ccc4c(c3)OCO4)CC2)c1	-99*	?	?	-1%	-5%	6.3µM*
COc1ccccc1CNC(=O)c1cnc2ccccn2c1=O	41	.	.	-7%	?	7%
CC(C)C(=O)N1CCN(c2ccccc2NC(=O)c2ccc(C#N)cc2F)CC1	24	?	-2%	?	0%	6%
COc1ccc(NC(=O)COc2cccc3c2OC(C)(C)C3)c(OC)c1	-13	?	?	?	10µM*	?
CCN(CC)c1ccc(-n2nc3cc(C)c(NC(=O)c4ccccc4F)cc3n2)cc1	13	5%[46.1 µM]	11%[46.1 µM]	.	.	.
CC(C)n1nnnc1SCC(=O)NC1CCCC1	15	16%[46.1 µM]	17%	51%	5.2µM*	8%
COc1cc(CC(=O)Nc2cccc(SC)c2)cc(OC)c1OC	-14	?	-1%[46.1 µM]	-24%	?	14µM*
COc1ccc(OCC(=O)Nc2cc(-c3cccc(Cl)c3)nn2-c2ccccc2)cc1	14	.	14%[46.1 µM]	.	.	.
O=C(NC(=S)Nc1ccccc1)c1cc(-c2ccccc2)nc2ccccc12	0	?	-23%	?	10µM*	?
COc1ccc(NC(=O)c2cc(-c3ccccc3)nc3c2cnn3C(C)C)c(OC)c1	-37	.	.	12µM*	?	?
Cc1ccc(CN2C(=O)C(Cc3ccccc3)Nc3ncnc(N4CCN(c5ccccc5)CC4)c32)cc1 (stereo not drawn)	1	.	.	1.9µM*	4.7µM*	?
COc1cc2c(cc1OC)C(C)N(C(=O)c1cc3c(s1)-c1ccccc1OC3)CC2 (stereo not drawn)	-20	1%	-9%	-17%	-1%	11µM*
c1ccc(CCNc2ccnc3cc4ccccc4cc23)cc1	-101*	?	.	0.52µM*	49%	6.3µM*
COc1ccc(N2CC(O)(c3ccc(F)cc3)[N+]3=C2CCCC3)cc1 (stereo not drawn)	-81*	-3%	12%	?	-42%	-17%
COc1ccccc1Oc1cn[nH]c1-c1ccc(O)cc1O	-66*	.	.	?	?	-21%
Cc1ccc(C)c(CSc2nc3ccncc3n2CC(=O)Nc2ccc(C)c(C)c2)c1	.	-33%	8%	?	-15%	0%[8.37 µM]
COc1cccc2c3cccc(OC)c3c3[nH]cnc3c12	-7	?	?	.	.	?
CCOC(=O)c1c(C)[nH]c(C)c1S(=O)(=O)NCC(=O)N1CCN(c2ccccc2OC)CC1	-4	.	6%[46.1 µM]	.	.	.
